Measurements published in PubChem BioAssay (NCATS).
Results filed as inconclusive are left out. Activity calls are given as the source filed them. Calls follow the shape of the full dose curve.

Test: qHTS Assay for Lipid Storage Modulators (AID 1519); as to activity change, negative = inhibition: % is scaled to controls: 0 for no effect and ±100 for the full control effect
Conditions: Drosophila S3 cells, BODIPY lipid droplet/cell ratio, laser cytometry, cells loaded with oleic acid
Text: NIH Molecular Libraries Probe Production Centers Network [MLPCN]
NIH Chemical Genomics Center [NCGC]
Assay Submitter (PI): Beller, Mathias; Max-Planck-Institut fur Biophysikalische Chemie
NCGC Assay Overview: Storing lipids as a reservoir for energy or the anabolism of elementary metabolites is a common feature of probably all cells and is conserved from bacteria to humans. The universal cellular lipid storage organelle is the so-called lipid storage droplet (LD). Although ubiquitous, LDs share a simple structure composed of a hydrophobic core that harbors the storage lipids, which is shielded by a droplet-specific phospholipid monolayer to which proteins are attached. The current model of LD biogenesis involves an incorporation of the lipid core into the membrane leaflets of the endoplasmic reticulum (ER) followed by a subsequent budding-like maturation of a LD, which ultimately pinches off. Once released, LD volume can increase by localized lipogenesis or fusion of existing droplets. Storage lipids are re-mobilized enzymatically by lipase activity. Lipase regulation in the adipocyte is heavily studied and involves multiple components including catecholamine signaling, the LD-associated proteins Perilipin and comparative gene identification-58 (CGI-58) and at least two lipases named hormone sensitive lipase (HSL) and adipocyte triglyceride lipase (ATGL). LD regulation outside of the adipocyte is poorly understood and only few components are known. However, there is an urgent need to learn more about ectopic fat depots as mislocalized storage of lipids, for example in the liver or muscle, is an eminent health problem associated with insulin resistance or the metabolic syndrome. We developed a laser-scanning cytometer assay to enable 1,536-well screening and combined the results of the small molecules screen with an RNAi database based on lipid storage.
NCGC Assay Protocol Summary:
We dispensed 4 uL of cells at 1.25 x 10^6 cells/mL into LoBase Aurora COC 1,536-well plates (black walled, clear bottom) with a bottle-valve solenoid-based dispenser (Aurora) to obtain 5,000 cells/well. Triacsin C (Sigma-Aldrich T-4540), an inhibitor of long-chain fatty acyl CoA synthetase that blocks synthesis of triglycerides, was used as a positive control for lipid under-storage. A total of 23 nL of compound solution of different concentrations were transferred to the assay plates using a Kalypsys pin tool equipped with a 1,536-pin array containing 10-nL slotted pins (FP1S10, 0.457-mm diameter, 50.8 mm long; V&P Scientific). One microliter of oleic acid (400 uM) was added, and the plate was lidded with stainless steel rubber gasket lined lids containing pinholes. […] Fluorescence was detected by excitation of the fluorophores with a 488-nm laser on an Acumen Explorer (TTP Lab Tech). The total intensity in channel 1 (500-530 nm) reflected lipid droplet accumulation. […] The ratio of the total intensity in PMT channel 1 over total intensity of channel 3 was also calculated. Percent activity was computed relative to an internal control (100% inhibited lipid droplet deposition due to the presence of 20 uM Triacsin C), which was added to 32 wells/plate.

[1] = measured here: cell count channel max response
[2] = measured here: lipid channel max response

## Nc1ccc(S(=O)(=O)Nc2ncccn2)cc1
At 25.7 µM (top of the series)
  activity change, negative = inhibition: 0.373% (inactive)
[1]
  max response: -6.66%
[2]
  max response: -7.25%

## C[C@H]1C[C@@H]2[C@@H]([C@@H](O)C[C@@]3(C)[C@H]2CC[C@]3(O)C(=O)CO)[C@@]2(C)C=CC(=O)C=C12
At 25.7 µM (top of the series)
  activity change, negative = inhibition: -1.2% (inactive)
[1]
  max response: -15.5%
[2]
  max response: -14.8%

## CC[C@H](CO)Nc1nc(NCc2ccccc2)c2ncn(C(C)C)c2n1
At 57.5 µM (top of the series)
  activity change, negative = inhibition: 2.75% (inactive)
[1]
  max response: 73%
[2]
  max response: 78.1%

## O=c1c2ccccc2nc2n1CCc1c-2[nH]c2ccccc12
At 57.5 µM (top of the series)
  activity change, negative = inhibition: 1.95% (inactive)
[1]
  max response: 45%
[2]
  max response: 50%

## CC[C@@]1(O)C(=O)OCc2c1cc1n(c2=O)Cc2cc3cc(O)ccc3nc2-1
At 57.5 µM (top of the series)
  activity change, negative = inhibition: -14.2% (inactive)
[1]
  max response: -6.87%
[2]
  max response: -17.5%

## Cc1coc2c1C(=O)C(=O)c1c-2ccc2c1CCCC2(C)C
At 57.5 µM (top of the series)
  activity change, negative = inhibition: 6.48% (inactive)
[1]
  max response: 16.1%
[2]
  max response: 23.2%
